The test system of one test is T1, DCAMKL3.
T1 construct: gene DCLK3

In another test the test system is T2, DRAK2.
T2 construct: gene STK17B
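Note: kd values determined as follow-up on hits from a single-replicate KINOMEscan panel screen.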

The term Kd denotes the constant that tells how readily two partners part at equilibrium. Read a high Kd as a looser complex. Turning to `CC[C@@H]1CO[C@H](C(=O)Nc2ccccc2)CN1c1cc(-c2ccc3c(N)n[nH]c3c2)nc(NC)n1` [GSK2376236], the Kd in the test on DCAMKL3 was 0.57 µM.
In the case of `CNc1nc(-c2ccc3c(N)n[nH]c3c2)cc(N2C[C@@H](C(=O)Nc3ccccc3)CC[C@H]2C)n1` [GSK2298859], in the test with DRAK2, binding was characterised by a dissociation constant (Kd) of 0.083 µM.
Compound `COc1ccc(Nc2nccc(N3CCC(NC(=O)C(C)c4ccc(Cl)cc4)CC3)n2)cc1` (stereo not shown) [GSK1379812] gave a dissociation constant (Kd) with DYRK1A greater than 10 µM.
For `CNc1cc(-c2ccc3c(N)n[nH]c3c2)nc(N)n1` [GSK2224810], the Kd with DYRK2 amounted to 0.033 µM.
In turn, `Cn1cncc1-c1cc2c(Nc3ccc(OCc4ccccc4)cc3)ncnc2cn1` [GW281179] came in with a dissociation constant Kd with EGFR of 0.01 µM.
In the test with EPHA3, `Cc1ccc(NC(=O)c2ccc(Cl)cc2)cc1-c1ccc(C(=O)Nc2ccncc2)cc1` [GSK1398467] gave a Kd greater than 10 µM.
`Cc1ccc(-c2nc(Nc3ccncc3)c3ccccc3n2)s1` [GSK189015] yielded a Kd with EPHA5 greater than 10 µM.

(Values after paper PMC5540273 (PLoS ONE, 2017).)
